Screens as filed in PubChem BioAssay.
Rows were chosen to be rich in hits. Some 2.6% of all compounds tested hit in one or more screens of this group.
HSP90 refold inh = HSP90 inhibitors, primary screen, cell lysate, luminescence; inhibition, % at 5.6 µM; AID 1789, 2009; Heat shock protein HSP 90 (rabbit reticulocyte lysate; luciferase refolding); Rabbit reticulocyte lysate, luciferase refolding luminescence, 3 h; hit rate 0.91% among 290,000;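 active = inhibition above the screen-wide mean plus 3 SD, computed separately per campaign, cut at about 16% in these data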;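 also: 0% = DMSO wells and 100% = 60 µM geldanamycin wells; inhibitors lower the luminescence because luciferase stays unfolded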
aDG glyco up = activators of alpha-DG glycosylation, primary screen, uHTS, Pro5-aDG cells, AlphaScreen; alpha-DG glycosylation AlphaScreen (IIH6); 0% Pro5, 100% B10-LARGE cell signal; hit rate 0.22% among 360,000; AID 624168, 2012; activation, % at 10 µM;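 active = activation of at least 8% versus controls, or a plate z-score of at least 8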;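 also: Pro5 are CHO cells carrying HIG-tagged alpha-DG that lacks glycosylation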
TROY signal inh = inhibitors of TROY-driven NF-kB signaling, primary screen, Q293 LMP1-TROYcd cells, NF-kB luciferase, uHTS. Q293 LMP1-TROYcd NF-kB luciferase reporter, 4 h. inhibition, % at 10 µM. hit rate 0.98% among 360,000. AID 1347056, 2019;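 active = compounds whose plate-normalised and pattern-corrected inhibition of the luciferase reporter signal at the single screening dose is 50% or more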
LGR2 antag = inhibitors of bursicon-induced LGR2 CRE-luciferase signal, primary screen, cell-based, HEK293, CRE-luciferase reporter, bursicon stimulation; AID 720647, 2013; Drosophila bursicon receptor LGR2 (rickets); bursicon-stimulated, 4 h; hit rate 0.35% among 380,000; inhibition, % at 9.99 µM;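 active = drop in luminescence signal, shown as inhibition above about 50% in the replicate tests, limit read from the data, passing the limit was not always enough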;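 also: agonist challenge used bursicon conditioned medium at about half maximal strength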
TWEAK-Fn14 inh = inhibitors of TWEAK-Fn14 signaling, primary screen, luciferase reporter cells, uHTS. TWEAK-stimulated Fn14 reporter cells, luciferase luminescence, 8 h. inhibition, % at 10 µM. hit rate 2% among 360,000. AID 1159606, 2016; in the data active = inhibition above about 50%
LMP1 NFkB inh = EBV LMP1-driven NF-kappaB luciferase reporter inhibitors, primary screen, cell-based, luminescence, single point | LMP1-induced NF-kappaB luciferase reporter cells | inhibition, % at 12.5 µM | hit rate 0.69% among 350,000; in the data active = inhibition above about 41%;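 also: 0% = neutral control wells and 100% = reference inhibitor control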
HSP90 confirm = HSP90 inhibitors, confirmation, cell lysate, luminescence; shares compounds with HSP90 refold inh; rabbit reticulocyte lysate, luciferase refolding luminescence, 3 h; inhibition, % at 5.9 µM; hit rate 64% among 2,300; AID 1846, 2009; in the data active = inhibition above about 18%;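 also: 0% = vehicle wells and 100% = reference inhibitor wells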
FLuc counter = firefly luciferase inhibitors, HSP90 counter-screen, confirmation, artefact control for HSP90 inhibitor project, biochemical, luminescence, triplicate; purified native firefly luciferase; AID 1847, 2009; inhibition, % at 5.9 µM; shares compounds with HSP90 refold inh; hit rate 48% among 2,300;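 active = inhibition above the mean inhibition of all tested sample wells plus 3 SD, cut at about 10% in these data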;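 also: 0% = DMSO with luciferase and 100% = wells lacking luciferase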
Target sequence (P08659 whole entry, looked up): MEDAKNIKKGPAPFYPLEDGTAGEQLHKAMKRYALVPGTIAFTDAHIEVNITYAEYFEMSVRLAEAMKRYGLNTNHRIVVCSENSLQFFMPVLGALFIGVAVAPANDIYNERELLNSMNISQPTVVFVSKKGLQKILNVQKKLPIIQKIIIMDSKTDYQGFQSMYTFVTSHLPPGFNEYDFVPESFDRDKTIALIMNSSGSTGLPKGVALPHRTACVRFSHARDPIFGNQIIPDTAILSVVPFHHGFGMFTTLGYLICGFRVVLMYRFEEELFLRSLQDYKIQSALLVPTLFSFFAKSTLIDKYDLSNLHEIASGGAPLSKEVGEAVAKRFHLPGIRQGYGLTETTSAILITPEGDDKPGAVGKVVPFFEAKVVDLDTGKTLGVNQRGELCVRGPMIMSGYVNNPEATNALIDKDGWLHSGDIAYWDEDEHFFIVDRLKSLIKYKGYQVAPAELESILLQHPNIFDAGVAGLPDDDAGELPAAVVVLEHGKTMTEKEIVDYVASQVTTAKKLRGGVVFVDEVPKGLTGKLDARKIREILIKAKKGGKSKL
Numbers without * were called inactive; ? = inconclusive; . = no result given.

SMILES	HSP90 refold inh	aDG glyco up	TROY signal inh	LGR2 antag	TWEAK-Fn14 inh	LMP1 NFkB inh	HSP90 confirm	FLuc counter
COc1ccc(C(=O)O/N=C(\N)c2ccccn2)cc1	80.0*	0.1	84.4*	102.6*	102.6*	81.1*	86.5*	91.9*
c1ccc(-c2cn3c(n2)-c2ccccc2C3)cc1	18.2*	0.0	32.5	?	72.1*	1.6	51.3*	41.6*
CCc1ccc(/C=C(\C)C(=O)c2c(C)cc(C)[nH]c2=O)cc1	-1.9	0.0	30.0	23.8	23.9	21.4	.	.
Clc1ccc(-c2cn3cc(Cl)ccc3n2)cc1	31.8*	0.0	33.0	38.3	75.2*	-56.3	54.8*	53.6*
CCC(=O)c1ccc(OCC(=O)Nc2ccc(N3CCOCC3)cc2N2CCOCC2)cc1	28.0*	-0.1	-15.2	-0.2	-28.0	-3.2	-5.2	-10.2
O=C(CSc1nnc(-c2ccncc2)o1)Nc1cc(F)ccc1F	.	0.1	-19.8	-24.2	-11.2	-16.7	.	.
CCCn1c(=O)c2c(ncn2C)n(CCC)c1=O	.	-0.1	-0.9	-27.3	-2.3	-0.6	.	.
O=Cc1ccc(-c2ccc(C(=O)O)cc2)o1	17.1*	-0.1	-2.6	4.0	-3.2	-1.7	9.6	1.2
O=C(O)CCCCCCCCCCP(=O)(c1ccccc1)c1ccccc1	-0.9	0.1	3.5	9.8	-93.6	-8.4	.	.
C/C(=N\Nc1ccc(C(=O)O)cc1)c1ccc(-n2ccnc2)cc1	17.5*	-0.2	-33.2	-11.6	30.1	-25.2	14.6	-7.5
O=C(O)c1cccc(Nc2ccnc(Nc3cccc(C(=O)O)c3)n2)c1	37.4*	0.3	-75.1	89.9*	-11.6	57.8*	39.5*	58.0*
Cc1cccc(C)c1NC(=O)Cn1cnc2c(=O)n(C)c(=O)n(C)c21	1.3	-0.1	0.2	.	3.5	4.1	.	.
COc1cc(OC)c(C(=O)C=Cc2ccc(OC)c(OC)c2)c(OC)c1	.	0.7	8.5	10.4	-6.3	5.5	.	.
Cc1ccc(C(=O)Nc2ccc3nccnc3c2)cc1	26.4*	0.2	-17.6	31.7	49.4	15.1	33.2*	7.4
Cc1ccc(C(=O)Nc2cccc(C(=O)O)c2)cc1	82.5*	.	.	.	.	.	87.9*	83.2*
N#C[C@H]1[C@@H](c2ccc(C3=CCCCC3)cc2)[C@@H](CO)N1S(=O)(=O)c1ccccc1	.	.	.	-26.9	.	.	.	.
Cc1c(C(=O)O)cccc1-n1c(C)cc(C=O)c1C	22.2*	0.1	-15.6	34.2	-8.9	5.8	19.4*	4.5
c1ccc2sc(-c3ccc4c(c3)OCO4)nc2c1	19.0*	-0.3	10.8	.	74.2*	21.5	59.7*	55.8*
CCOC(=O)/C(=N\Nc1ncnc2ccccc12)c1ccc(OC)cc1	18.1*	0.2	-18.7	-13.0	40.9	0.4	23.1*	-27.9
O=C(Nc1ccc(C(=O)N2CCCC2)cc1)c1cccc(C(F)(F)F)c1	20.8*	0.2	-11.3	-24.8	-22.6	0.3	-7.8	-12.7
COc1ccccc1OCCC(=O)OCC(=O)NCc1ccc(Cl)cc1	-1.9	0.0	0.4	22.9	17.2	-0.3	.	.
C[C@@H]1CN([C@H](C)CO)C(=O)c2cc(-c3ccncc3)cnc2O[C@@H]1CN(C)C(=O)C1CCC1	.	.	.	10.2	.	.	.	.
COc1ccc(-c2cc3c(=O)n(CC(=O)NCCCN4CCN(Cc5ccccc5)CC4)ncn3n2)cc1	25.6*	4.6	-11.8	13.9	22.6	50.4*	51.0*	34.7*
Cc1noc(C)c1S(=O)(=O)N(C)C[C@@H]1Oc2ccc(NS(=O)(=O)c3cccs3)cc2C(=O)N([C@H](C)CO)C[C@@H]1C	.	.	.	11.4	.	.	.	.
CNC(=O)CCc1nc(-c2ccc(C(C)(C)C)cc2)no1	2.8	-0.1	-19.0	-53.3	-1.3	-1.9	.	.
SMILES	HSP90 refold inh	aDG glyco up	TROY signal inh	LGR2 antag	TWEAK-Fn14 inh	LMP1 NFkB inh	HSP90 confirm	FLuc counter
O=c1c2ccccc2cnn1Cc1nnc(-c2cccs2)o1	19.4*	0.5	-4.1	-14.2	9.9	-4.4	-0.7	-4.8
c1ccc(C2CSc3ccccc3N2)cc1 (configuration not stated)	38.3*	-0.1	-44.1	-124.3	14.0	-11.3	-1.0	-16.9
C=CCn1c(SCC(=O)NC2CC2)nc2ccccc2c1=O	.	0.2	-20.9	1.5	7.0	1.1	.	.
Cc1cc(/C=N/NC(=O)c2cccc(F)c2)c(C)n1-c1ccccc1	24.8*	-0.3	15.0	-70.7	39.3	-26.1	48.4*	46.6*
O=C(Nc1ccc(F)cc1)N[C@@H]1C=C[C@@H](CC(=O)N2CCCCC2)O[C@H]1CO	.	.	.	-18.6	.	.	.	.
CCSc1ccc2nnc(-c3ccc(F)cc3)n2n1	88.3*	0.0	-12.8	-17.3	-20.2	5.1	-3.4	-6.9
COC(=O)c1cc(NC(=O)Nc2ccccc2)ccc1Cl	-0.9	0.1	-44.2	-27.9	-0.5	3.5	.	.
CCCCN(CC)C(=O)c1cc2cc3ccc(OC)cc3nc2o1	1.3	1.3	-22.2	.	-35.7	-18.1	.	.
COC(=O)CCC(=O)OC1(C)C(=O)C=C2C=C(C3CC3)N(Cc3ccccc3)C=C2C1=O (configuration not stated)	.	-0.3	-2.3	3.9	-2.8	-4.3	.	.
c1ccc2c(c1)[nH]c1c(NCC3CCCO3)ncnc12 (configuration not stated)	32.4*	2.2	19.6	.	25.0	10.6	-7.1	-10.8
C[C@@H]1CN([C@H](C)CO)C(=O)Cc2cc(NC(=O)CCC(F)(F)F)ccc2O[C@H]1CN(C)C(=O)NC1CCCCC1	.	.	.	11.6	.	.	.	.
CCOc1ccc(NC(=O)c2cc(F)c(F)cc2Cl)cc1OCC	23.8*	-0.4	5.6	-14.7	5.5	-1.3	3.7	-2.3
CN(C)c1cccc(NC(=O)C2Cc3c(-c4ccccc4Oc4ccccc4)ccnc3O2)c1 (configuration not stated)	.	-0.2	25.2	-4.3	8.3	.	.	.
O=C(C[C@H]1C[C@@H]2c3cc(NC(=O)C4CCOCC4)ccc3O[C@@H]2[C@H](CO)O1)NCc1ccccc1F	.	.	.	3.7	.	.	.	.
O=C(CN1C(=O)c2ccccc2S1(=O)=O)c1ccc(Cl)cc1Cl	88.6*	-0.3	86.9*	102.5*	104.6*	79.2*	91.2*	28.6*
